The source of these data is PubChem BioAssay (NCATS).

Inconclusive results are not listed. Where a call stands in place of a potency, no number is given. Activity calls are given as the source filed them. Calls come from the whole dose curve; as a rule, active = well fitted cell-killing curve with a large enough effect; inconclusive = small, poorly fitted or top-dose-only effect; inactive = no such curve, though single readings can be large or run the other way. Numbered stars: 1 amine (or outer) side, 2 acyl side, 3 side chain; on linkers, the order of the positions; unused ones are H or OH. Bridge positions count the residues as written; N and C are the ends. Square brackets hold non-standard residues; d marks the D form. Peptide text beside a SMILES is read from it. I, II: the chains in the order shown. Actinocin(9to1) = Cc1c2oc3c(C)ccc(C(=O)[*:1])c3nc-2c(C(=O)[*:2])c(N)c1=O; NMeV = CN[C@H](C(=O)O)C(C)C; Sar = CNCC(=O)O
Potency is the fitted concentration of half-maximal effect.

A short description of this experiment: qHTS of pediatric cancer cell lines to identify multiple opportunities for drug repurposing: Confirmatory screen for U-2 OS cells (AID 1347122). Note: nearly all actives have a fitted effect of over 65% in size. The following applies: U-2 OS osteosarcoma cell viability; series mostly up to 45.9 µM. The text has this:
Drug repurposing or repositioning has been offered as a strategy for drug development in oncology programs. This approach has special potential for childhood cancers and other rare or orphan diseases, where the expected return on new drug development has been a disincentive to pharmaceuticals.
In this project we exploit the poly-pharmacology of drugs to discover new indications via phenotypic screening of a panel of 19 well-characterized cell lines derived from solid tumors seen in children and adolescents. The goal is to identify approved drugs with previously unrecognized anticancer properties that has the potential to reveal new mechanisms and biological processes involved in carcinogenesis or drug resistance. We employed a titration-based paradigm (quantitative high-throughput screening or qHTS), where all compounds were tested at multiple concentrations for their effect on cell viability. Concentration-response curves (CRCs) were derived directly from the primary screen, and both potency and efficacy values were used to identify compounds with robust bioactivity profiles. We screened the NIH Chemical Genomics Center (NCGC) Pharmaceutical Collection (NPC) and Mechanism Interrogation Plate (MIPE) small molecule collections of approved and investigational compounds against these cell lines; and measured metabolically active cells after 48 hours of compound treatment as a proxy for cell viability.
Assay Submitter: Nathalia J. Martinez, National Center for Advancing Translational Sciences, National Institutes of Health, Rockville, MD, USA; email: natalia.martinez@nih.gov
[1] Shen, M et al. Quantitative high-throughput phenotypic screening of pediatric cancer cell lines identifies multiple opportunities for drug repurposing. Oncotarget 2017 Dec 19;9(4):4758-4772. PMID 29435139.
The cells were obtained from University of North Carolina (UNC), Pediatric Preclinical Testing Program (PPT), and Coriell Institute (CI).
qHTS cell viability assay:
Cells were assayed in growth media at a density of 500-1,000 cells/well. Five microliters of cells were dispensed into 1,536-well, white, solid-bottom, TC-treated plates (Greiner Bio One) using a multidrop dispenser and incubated at 37 degrees C, 5% CO2, under a humidified atmosphere for 5 hours. Twenty-three nanoliters of compounds and controls (neutral control DMSO or positive control bortezomib at final concentration of 2.3 µM) were subsequently transferred by Kalypsys pintool. For primary screens, the MIPE collection was tested at 11-point dilutions (final concentrations range from 0.78 nM to 46 µM) and the NPC collection at 8-point dilutions (final concentrations range from 0.59 nM to 46 µM). Compounds tested in follow-up screens were assayed at 11-point dilutions. Cells were incubated for 48 hours, followed by addition of 3 µL of CellTiter-Glo (Promega). After a 15 min incubation at room temperature, samples were analyzed for luminescence intensity using a ViewLux High-throughput CCD imager equipped with clear filters.
Turning to `NC(CO)(CO)CO`, the Potency entry is “inactive”.
With `CC1(C)O[C@@H]2C[C@H]3[C@@H]4C[C@H](F)C5=CC(=O)CC[C@]5(C)[C@H]4[C@@H](O)C[C@]3(C)[C@]2(C(=O)CO)O1` the entry was “inactive”; with `CCCC(=O)O[C@]1(C(=O)CO)CC[C@H]2[C@@H]3CCC4=CC(=O)CC[C@]4(C)[C@H]3[C@@H](O)C[C@@]21C`, “inactive”; with `CCC(C(=O)OCCN(CC)CC)c1ccccc1` (configuration not stated), “inactive”.
For `Oc1ccc(O)cc1`, the Potency entry was “inactive”.
Consider `CC(=O)Oc1ccc(C(c2ccc(OC(C)=O)cc2)c2ccccn2)cc1`, for which the Potency entry was “inactive”.
The result for `CC(=O)OCC(=O)[C@@]1(O)CC[C@H]2[C@@H]3CCC4=CC(=O)C=C[C@]4(C)[C@H]3[C@@H](O)C[C@@]21C` reads “inactive”.
Turning to `CC(=O)[C@H]1CC[C@H]2[C@@H]3C[C@H](C)C4=CC(=O)CC[C@]4(C)[C@H]3[C@@H](O)C[C@]12C`, the Potency was 329 nM (active).
As to `C[C@]12CCC(=O)C=C1CC[C@H]1[C@@H]3CC[C@](O)(C(=O)CO)[C@@]3(C)C[C@H](O)[C@@]12F`, the Potency result was “inactive”.
With `CC(=O)OCC(=O)[C@@]1(OC(C)=O)[C@@H](C)C[C@H]2[C@@H]3C[C@H](F)C4=CC(=O)C=C[C@]4(C)[C@@]3(F)[C@@H](O)C[C@@]21C` the entry was “inactive”; with `CCCCCCC[N+](CC)(CC)CCCCc1ccc(Cl)cc1`, “inactive”.
The result for `C[C@@H]1C[C@H]2[C@@H]3CCC4=CC(=O)C=C[C@]4(C)[C@@]3(F)[C@@H](O)C[C@]2(C)[C@H]1C(=O)CO` reads “inactive”.
The result for `CC1(C)O[C@@H]2C[C@H]3[C@@H]4CCC5=CC(=O)CC[C@]5(C)[C@@]4(F)[C@@H](O)C[C@]3(C)[C@]2(C(=O)CCl)O1` reads “inactive”; that for `CCOc1ccc2nc3cc(N)ccc3c(N)c2c1`, 585 nM (active); that for `CC(=O)OCC(=O)[C@@]12OC(C)(C)O[C@@H]1C[C@H]1[C@@H]3C[C@H](F)C4=CC(=O)C=C[C@]4(C)[C@@]3(F)[C@@H](O)C[C@@]12C`, “inactive”.
On to `O=C(CCCN1CCC(O)(c2ccc(Br)cc2)CC1)c1ccc(F)cc1`, for which the Potency result is “inactive”.
For the molecule `CC(=O)OCC(=O)[C@@]1(O)[C@H](C)C[C@H]2[C@@H]3CCC4=CC(=O)C=C[C@]4(C)[C@@]3(F)[C@@H](O)C[C@@]21C`, the Potency was 20800 nM (active).
The result for `CN(C)C(=S)SC(=S)N(C)C` reads “inactive”; that for `COc1c(C)c2c(c(O)c1C/C=C(\C)CCC(=O)O)C(=O)OC2`, 1850 nM (active); that for `C[n+]1c2cc(N)ccc2cc2ccc(N)cc21` (tested in a mixture with another compound), 16500 nM (active).
In the case of `C[C@@H]1C[C@H]2[C@@H]3C[C@H](F)C4=CC(=O)C(Cl)=C[C@]4(C)[C@@]3(F)[C@@H](O)C[C@]2(C)[C@@]1(O)C(=O)CO`, the Potency result was “inactive”.
With `C[C@H]1C[C@H]2[C@@H]3CCC4=CC(=O)C=C[C@]4(C)[C@@]3(Cl)[C@@H](O)C[C@]2(C)[C@@]1(O)C(=O)CO` the entry was “inactive”; with `CC(C)(C(=O)c1cccnc1)c1cccnc1`, “inactive”; with `C[C@]12C=CC(=O)C=C1CC[C@@H]1[C@@H]2[C@@H](O)C[C@@]2(C)[C@H]1CC[C@]2(O)C(=O)CO`, “inactive”.
With `CCCCC(CC)CN=C(N)NC(N)=NCCCCCCN=C(N)NC(N)=NCC(CC)CCCC` (configuration not stated) the figure was 4650 nM (active).
The result for `C[C@]12C=CC(=O)C=C1[C@@H](F)C[C@@H]1[C@@H]2[C@@H](O)C[C@@]2(C)[C@H]1CC[C@]2(O)C(=O)CO` reads “inactive”; that for `CN(C)/N=N/c1nc[nH]c1C(N)=O`, “inactive”.
Consider `COCc1c(C(C)C)nc(C(C)C)c(/C=C/[C@@H](O)C[C@@H](O)CC(=O)O)c1-c1ccc(F)cc1`, for which the Potency is 261 nM (active).
The result for `CC(=O)OCC(=O)[C@@]12N=C(C)O[C@@H]1C[C@H]1[C@@H]3CCC4=CC(=O)C=C[C@]4(C)[C@H]3[C@@H](O)C[C@@]12C` reads “inactive”; that for `Cc1c2oc3c(C)ccc(C(=O)N[C@@H]4C(=O)N[C@H](C(C)C)C(=O)N5CCC[C@H]5C(=O)N(C)CC(=O)N(C)[C@@H](C(C)C)C(=O)O[C@@H]4C)c3nc-2c(C(=O)N[C@@H]2C(=O)N[C@H](C(C)C)C(=O)N3CCC[C@H]3C(=O)N(C)CC(=O)N(C)[C@@H](C(C)C)C(=O)O[C@@H]2C)c(N)c1=O` (I: T[dV]P[Sar][NMeV] / II: T[dV]P[Sar][NMeV]; ester I:1-I:C, II:1-II:C; linker I:N-II:N via Actinocin(9to1)), 369 nM (active).
The result for `C[C@@H]1CN(CCCn2c3ccccc3c3ccccc32)C[C@H](C)N1` reads “inactive”.
With `NC(=O)CC[C@@H]1NC(=O)[C@H](Cc2ccccc2)NC(=O)[C@H](Cc2ccc(O)cc2)NC(=O)CCSSC[C@@H](C(=O)N2CCC[C@H]2C(=O)N[C@@H](CCCN=C(N)N)C(=O)NCC(N)=O)NC(=O)[C@H](CC(N)=O)NC1=O` the entry was “inactive”.
